# Most compounds without a hit are left out; they make up all but 11% or so of the library.
# Pf growth 48h – inhibits P. falciparum growth in the first generation, 48 h | P. falciparum luciferase growth in erythrocytes, 48 h | AID 504832 | hit rate 5.9% among 310,000 | Potency, µM (titrated, usually from 28.7 µM), for inactives: top-dose activity change, negative = inhibition, actives largely listed as inhibitors
#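 In quantitative HTS format, infected erythrocytes bearing luciferase-reporter parasites were treated for a single generation at 37 C. Luminescence after adding detection reagent served as the growth measure.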
# AMA1 RON2 block – inhibitors of Plasmodium falciparum AMA1-RON2 interaction; AlphaScreen AMA1-biotinylated RON2 peptide binding; Potency, µM (doses to about 58.2 µM), inactives show top-dose activity change, negative = inhibition, usual class: inhibitors; hit rate 0.2% among 360,000;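 also: 0% = vehicle wells and -100% = peptide control; nearly all actives have a fitted effect of over 45% in size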
#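 AMA1 (3D7) with his tag at 25 nM final met compounds first, then biotinylated RON2 peptide at 25 nM; detection used donor plus acceptor beads, 10 µg/mL apiece, read by AlphaScreen after 30 min at room temperature.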
# HCV inh – inhibitors of hepatitis C virus infection; Huh7.5.1 HCVcc-Cre infection, luciferase reporter, 44 h; hit rate 3.4% among 340,000; Potency, µM (titrated, usually from 41.8 µM), for the others: at the top dose activity change, negative = inhibition, most hits filed as inhibitors; AID 651820
#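 Luciferase read-out (15 sec integration) after a 15 min room-temperature substrate step quantifies HCVcc-Cre infection. Cells, 1,000 per well, had compound added 4 h post-plating, then virus at ~0.5 moi, and were cultured 44 h.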
# Pf growth 96h – inhibits malaria parasite growth, 96 h; P. falciparum luciferase reporter growth, 96 h; Potency, µM (series often up to 28.7 µM), for the others: at the highest dose activity change, negative = inhibition, usual class: inhibitors; hit rate 6.9% among 320,000; AID 504834
#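 P. falciparum expressing integrated firefly luciferase, in erythrocytes at 2% hematocrit, 0.05% parasitemia, incubated with compounds 96 h at 37 C, 5% CO2. Growth inhibition read as loss of luminescence; two-generation exposure targets delayed-death apicoplast inhibitors.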
# * hit, by the source's call; ? = inconclusive; · = no result shown; ! = repeats disagree; [ ] = another dose, or the depositor's remark. Calls follow the shape of the dose curve; as a rule, active = well fitted curve in the direction sought with a large enough effect; inconclusive = small, poorly fitted or top-dose-only effect, or another doubt; inactive = no such curve, though single readings can be large; an effect the other way counts as inactive or inconclusive. Unless noted, % is scaled to controls: 0 for no effect and ±100 for the full control effect; potency is read from the fitted curve at half-maximal effect.
SMILES,Pf growth 48h,AMA1 RON2 block,HCV inh,Pf growth 96h
Cc1onc(-c2c(Cl)cccc2Cl)c1C(=O)Nc1ccc(N2CCOCC2)cc1,?,-8%,-20%,?
O=S(=O)(c1cnccc1N1CCN(CCO)CC1)N1CCCCC1,6%,4%,20%,37%
CC(C)CCNC(=O)NC(=O)CSc1ncccn1,0%,5%,-3%,30%
N#CC1(NC(=O)CSc2nc3ccccc3s2)CCCCC1,?,-2%,?,-15%
O=C(NC(Cc1c[nH]c2ccccc12)C(=O)OCC(=O)c1cccc2ccccc12)c1cccs1 (stereo not given),-18%,39%,0%,-3%
NC(=S)Cc1nc(-c2ccc(Cl)cc2)cs1,30%,70%,11µM*,?
CCC1CCCCN1CC(=O)Nc1cc(C)nn1-c1nc(C)cc(C)n1 (stereo not given),5.2µM*,-1%,?,0%
COC(=O)c1[nH]c2c(c1C)C(=O)CC(c1ccccc1)C2 (stereo not given),?,-6%,?,1%
Cc1ccc(S(=O)(=O)Nc2ccccc2C(=O)N2CCN(C)CC2)cc1,23%,-2%,19%,46%
COc1ccc(Cl)cc1N1Cc2ccccc2C1,13µM*,6%,-2%,·
COc1cccc([C@@H]2CC=C(C(=O)O)[C@H](c3ccc(C)cc3)N2S(=O)(=O)c2ccc(C)cc2)c1,·,-8%,11%,·
COc1ccc(NC(=O)CSc2nnc3n2CCCCC3)cc1,-2%,-7%,?,?
COc1cc(C(=O)NCC(=O)N2CCN(S(=O)(=O)c3ccccc3C(F)(F)F)CC2)cc(OC)c1OC,·,-5%,1%,·
COC(=O)C1=C(c2ccc(OCc3ccccc3)cc2)C[C@@H]2CC[C@H]1N2C(=O)NCc1ccc(C(C)(C)C)cc1,·,-1%,·,·
CCC(C)C(NC(=O)OC(C)(C)C)C(=O)NC(C(=O)NC(C)C(N)=O)C(C)C (stereo not given),7%,-5%,-1%,5%
OCc1cnc[nH]1,?,-8%,20%,9.3µM*
O=C(CSc1ccccc1)Nc1ccc2c(c1)OCCO2,298%,-2%,18%,8.3µM*
CCn1c(N)[n+](CC(=O)Nc2ccc(SC(F)F)cc2)c2ccccc21,8.3µM*,?,?,2.9µM*
COc1ccc(N2C=C3C(=O)C(C)(OC(=O)CCc4ccccc4)C(=O)C=C3C=C2c2ccc(C#N)cc2)cc1 (stereo not given),?,-5%,3%[8.37 µM],?
C[C@@H](NC(=O)[C@@H]1Cc2ccccc2CN1C(=O)OC(C)(C)C)C(=O)NC1CCCCC1,?,13%,-6%,13µM*
CSc1nc(Cl)cc(N2CCOCC2)n1,94%,-12%,-28%,154%
Cc1c(NC(=O)C2CCCN2S(=O)(=O)c2cccc3nsnc23)cccc1C(=O)O (stereo not given),·,11%,-2%,9.3µM*
O=C(CN(c1ccccc1)S(=O)(=O)c1ccccc1)N/N=C/c1ccco1,7%,6%,-2%,3.7µM*
COc1ccc(CN(C)C(=O)c2ccc(OCC(=O)Nc3cccc(C(F)(F)F)c3)c(OC)c2)c(OC)c1,?,72%,0.56µM*,?
CC(C)(C)N(Cc1ccccc1)C(=O)COC(=O)Cn1cnc2ccccc2c1=O,9%,-24%,5%,12%
SMILES,Pf growth 48h,AMA1 RON2 block,HCV inh,Pf growth 96h
CCOC(=O)C1(C)CCN1C(=O)c1cccc(C(F)(F)F)c1 (stereo not given),·,4%,·,·
COCC(=O)OCC(=O)Nc1ccc(Cl)cc1[N+](=O)[O-],46%,-8%,8%,14%
COc1ccc(N2CCN(C(=O)c3cc(=O)c4cc(C)ccc4o3)CC2)cc1,32%,-14%,-11%,?
O=C(Cc1ccccc1)N1CCN(Cc2ccccc2Cl)CC1,9%[0.00184 µM],6%,4%,4.1µM*
COCC(C)NC(=O)c1cc2cccc([N+](=O)[O-])c2[nH]1 (stereo not given),5.2µM*,-2%,-25%,?
COc1ccc([C@H]2N[C@]3(CCCN(Cc4ccc(Cl)cc4)C3=O)[C@H]3C(=O)N(Cc4ccccc4)C(=O)[C@@H]23)cc1,·,-12%,·,·
c1ccc(CN2CCCC3(CCCN(Cc4nc(CC5CC5)no4)C3)C2)cc1 (stereo not given),-11%,10%,10%,283%
NC1=NC[C@H](Cc2ccc(O)cc2)N1CCc1cccc2ccccc12,3.3µM*,-6%,-2%,1µM*
NC(=O)[C@@H]1CCCN1C(=O)c1ccc2nc(Cc3cccc(Cl)c3)oc2c1,2%,5%,-2%,10µM*
Cc1nnc(SCC(=O)NCc2ccccc2Cl)[nH]c1=O,80%,15%,13%,-2%
CCN1CCN(Cc2cc(Br)ccc2O)CC1,13µM*,-5%,35µM*,·
Cc1ccc(-n2ncc3c2CC(C)(C)CC3NC(=O)CCc2cccnc2)cc1 (stereo not given),-11%,-2%,?,12µM*
CN(C)CCCN(C(=O)c1ccc2c(c1)CCCC2)c1nc2ccc(F)cc2s1,8.3µM*,?,7.9µM*,?
COC(=O)C1=C(c2cccc(OCc3ccccc3)c2)C[C@@H]2CC[C@H]1N2C(=O)NCc1ccc(OC)cc1,7.4µM*,-3%,22µM*,?
C=CCN(C(=O)c1csnn1)C(C(=O)NCc1ccc(F)cc1)c1cccs1 (stereo not given),8%,-10%,0%,12%
O=C(Nc1ccc(C(F)(F)F)cc1)C1CCN(S(=O)(=O)c2ccc(N3CCCC3=O)cc2)CC1,?,-12%,?,?
Cn1cc(CN2CCC(n3nccc3NC(=O)c3ccccc3Cl)CC2)c2ccccc21,3.3µM*,-15%,-22%,?
CCCCCC(=O)Nc1ccc(-c2nnc3n2CCCCC3)cc1,?,-5%,11%,?
